Measured values taken from PubChem BioAssay (EPA / NIEHS).
Results filed as inconclusive are left out. Activity calls are given as the source filed them. How the source made its calls, unless noted: active means hit-call score of the fitted dose curve at least 0.9, where 1 is the maximum; inconclusive means response in the unintended direction; inactive means score below 0.9.

How the values were obtained:
[1] = ATG_TAL_CIS: Attagene CIS-FACTORIAL HepG2 Assay for human TAL Basal Promoter (AID 2282966; active means hit-call score of the fitted dose curve at least 0.9, where 1 is the maximum; inactive means score below 0.9;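 further: background control endpoint measuring basal TAL promoter reporter mRNA not a specific factor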); details: HepG2 Attagene cis-factorial TAL promoter reporter; actives raise or lower the signal
Outline: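 Steps: transfect HepG2 with multiple reporter transcription units; dose 24 h; isolate RNA, reverse-transcribe, PCR-amplify, label with 6-FAM, digest with HpaI; resolve by capillary electrophoresis. Bidirectional fitting against DMSO baseline.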

[2] = ATG_TGFb_CIS: Attagene CIS-FACTORIAL HepG2 Assay for human Transforming Growth Factor (TGF) (AID 2282967; active means hit-call score of the fitted dose curve at least 0.9, where 1 is the maximum; inactive means score below 0.9); details: HepG2 Attagene CIS TGFb reporter, mRNA transcription; actives raise or lower the signal
Outline: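 Bidirectional fitting relative to DMSO gave the endpoint. Underlying data: reporter mRNA from HepG2 cells carrying transiently transfected cis-regulated reporter constructs, harvested 24 h after dosing and analyzed by RT-PCR and capillary electrophoresis.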

[3] = ATG_VDRE_CIS: Attagene CIS-FACTORIAL HepG2 Assay for human Vitamin D Receptor Element (VDRE) (AID 2282968; active means hit-call score of the fitted dose curve at least 0.9, where 1 is the maximum; inactive means score below 0.9); details: HepG2 VDRE cis-reporter transcription, actives raise or lower the signal
Outline: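 Reporter mRNA induction, quantified by capillary electrophoresis of fluorescently labelled RT-PCR products, was read 24 h after dosing HepG2 cells carrying transiently transfected cis-regulated reporter units; gain or loss relative to DMSO.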

[4] = target: Estrogen receptor (Homo sapiens) (UniProt P03372); experiment: ATG_ERa_TRANS: Attagene TRANS-FACTORIAL HepG2 Assay for human Estrogen Receptor alpha (ERa) (AID 2282970); details: HepG2 Attagene TRANS ERa GAL4 reporter, mRNA
Outline: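 Multiplexed cell-based reporter format in HepG2: chimeric ERa-Gal4 protein drives GAL4-UAS reporter transcription. Fluorescent reporter mRNA quantified by capillary electrophoresis 24 hours after dosing; endpoint fitted as signal gain against DMSO.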

[5] = target: X-box-binding protein 1 (Homo sapiens) (UniProt P17861); experiment: ATG_Xbp1_CIS: Attagene CIS-FACTORIAL HepG2 Assay for human X-box Binding Protein 1 (XBP1) (AID 2282972; active means hit-call score of the fitted dose curve at least 0.9, where 1 is the maximum; inactive means score below 0.9); details: HepG2 XBP1 cis-element reporter, Attagene multiplex; actives raise or lower the signal
Outline: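 HepG2, transient MRTU transfection (cis-promoter driven), 24 h compound exposure. Total RNA → oligo(dT) RT → PCR → 6-FAM labeling → HpaI cut → CE. Bidirectional fit vs DMSO.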

[6] = ATG_M_19_TRANS: Attagene TRANS-FACTORIAL HepG2 Assay for M19 Transcription Factor (Internal Marker) (AID 2282974); details: HepG2 Attagene TRANS-FACTORIAL M19 internal marker reporter
Outline: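 Multiplexed TRANS format: HepG2 liver cells bearing transient GAL4-UAS reporter units, chemical treatment 24 h, reporter transcripts quantified by RT-PCR plus capillary electrophoresis. DMSO defines baseline.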

[7] = ATG_GAL4_TRANS: Attagene TRANS-FACTORIAL HepG2 Assay for GAL4 (Internal Marker) (AID 2282976); details: HepG2 Attagene TRANS GAL4 internal marker reporter
Outline: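 Liver HepG2 line bearing multiplexed GAL4-UAS reporter constructs; 24 h chemical treatment. Transcripts were quantified as fluorescent fragments on capillary electrophoresis after RT-PCR and HpaI cut, with activity fitted upward from DMSO.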

[8] = target: Bile acid receptor (Homo sapiens) (UniProt Q96RI1); experiment: ATG_FXR_TRANS: Attagene TRANS-FACTORIAL HepG2 Assay for Farnesoid X Receptor (FXR) (AID 2282979); details: HepG2 Attagene TRANS FXR-GAL4 reporter transcription;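 further: hits raise reporter mRNA above DMSO so AC50 marks FXR activation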
Outline: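 After 24 h chemical treatment of transfected HepG2 cells, GAL4-UAS reporter transcripts driven by an exogenous FXR-GAL4 fusion were measured by RT-PCR and capillary electrophoresis. Increases over DMSO were fitted.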

[9] = target: Oxysterols receptor LXR-beta (Homo sapiens) (UniProt P55055); experiment: ATG_LXRb_TRANS: Attagene TRANS-FACTORIAL HepG2 Assay for human Liver X Receptor beta (LXRb) (AID 2282981); details: HepG2 Attagene TRANS GAL4-LXRb reporter, mRNA
Outline: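 Transient transfection HepG2 (multiplexed RTUs, GAL4-UAS); NR-Gal4 chimera; 24 h exposure; RNA → RT-PCR → 6-FAM primer extension → HpaI → CE; increase vs DMSO.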

[10] = target: Transcriptional activator Myb (Homo sapiens) (UniProt P10242); experiment: ATG_Myb_CIS: Attagene CIS-FACTORIAL HepG2 Assay for human Myeloblastosis (Myb) Proto-Oncogene Transcription Factor (AID 2282986; active means hit-call score of the fitted dose curve at least 0.9, where 1 is the maximum; inactive means score below 0.9); details: HepG2 Attagene CIS-FACTORIAL Myb reporter transcription; actives raise or lower the signal
Outline: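 Using HepG2 liver cells bearing transiently transfected cis-promoter reporter constructs, the assay measures induction or loss of reporter mRNA after 24 hours of dosing. Detection used fluorescently labeled RT-PCR products separated by capillary electrophoresis.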

[11] = target: Nuclear respiratory factor 1 (Homo sapiens) (UniProt Q16656); experiment: ATG_NRF1_CIS: Attagene CIS-FACTORIAL HepG2 Assay for human Nuclear Respiratory Factor 1 (NRF1) Orphan Gene (AID 2282987; active means hit-call score of the fitted dose curve at least 0.9, where 1 is the maximum; inactive means score below 0.9); details: HepG2 NRF1 cis-element reporter, Attagene multiplex; actives raise or lower the signal
Outline: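 Reporter mRNA induction or loss in HepG2 cells after 24 h dosing; cis-regulated reporter constructs report endogenous transcription-factor activity. Quantified by RT-PCR/capillary electrophoresis fluorescence, DMSO-referenced.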

[12] = target: Nuclear receptor subfamily 1 group I member 3 (Homo sapiens) (UniProt Q14994); experiment: ATG_CAR_TRANS: Attagene TRANS-FACTORIAL HepG2 Assay for human Constitutive Androstane Receptor (CAR) (AID 2282969); details: HepG2 Attagene TRANS-FACTORIAL CAR reporter;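 further: activators raise reporter mRNA above DMSO so AC50 marks induction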
Outline: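 Readout is reporter mRNA induction, quantified by fluorescent primer extension and capillary electrophoresis after RT-PCR. Cells were HepG2 transiently carrying chimeric NR-Gal4 constructs with GAL4-UAS reporters, treated for 24 h; activity scored upward from DMSO.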

[13] = ATG_M_06_TRANS: Attagene TRANS-FACTORIAL HepG2 Assay for M06 Transcription Factor (Internal Marker) (AID 2282983); details: HepG2 Attagene TRANS M06 internal marker reporter;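 further: reporter transcript level by RT-PCR then capillary electrophoresis fluorescence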
Outline: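 Internal-marker background readout from a multiplexed TRANS reporter system in HepG2; 24 h dosing; mRNA induction quantified by RT-PCR plus capillary electrophoresis fluorescence; DMSO as negative control and baseline.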

[14] = ATG_M_32_TRANS: Attagene TRANS-FACTORIAL HepG2 Assay for M32 Transcription Factor (Internal Marker) (AID 2282984); details: HepG2 Attagene TRANS M32 internal marker reporter;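 further: transcript level of a background control reporter unit measured by RT-PCR and capillary electrophoresis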
Outline: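 Measures reporter mRNA induction in human HepG2 liver cells after 24 h chemical treatment. Transcripts from transiently transfected GAL4-UAS reporter units are amplified, fluorescently labelled and sized by capillary electrophoresis; gain of signal relative to DMSO.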

[15] = target: Nuclear receptor subfamily 4 group A member 2 (Homo sapiens) (UniProt P43354); experiment: ATG_NURR1_TRANS: Attagene TRANS-FACTORIAL HepG2 Assay for human Nuclear Receptor Related Protein 1 (NURR1) (AID 2282985); details: HepG2 Attagene TRANS reporter, mRNA readout
Outline: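 Transient transfection of HepG2, human liver cells, with multiple GAL4-UAS reporter transcription units. Cells dosed 24 h, RNA isolated, reverse-transcribed, PCR-amplified, FAM-labelled, HpaI-digested, sized by capillary electrophoresis. DMSO served as negative control.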

[16] = target: Glucocorticoid receptor (Homo sapiens) (UniProt P04150); experiment: ATG_GR_TRANS: Attagene TRANS-FACTORIAL HepG2 Assay for human Glucocorticoid Receptor (GR) (AID 2282978); details: HepG2 Attagene TRANS GR reporter, mRNA transcription;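 further: activators score as hits since higher reporter transcript over DMSO is fitted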
Outline: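 Transiently transfected HepG2 cells express chimeric NR-GAL4 proteins acting on GAL4-UAS reporter units. Compounds are applied for 24 h. mRNA induction over DMSO is measured by capillary electrophoresis.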

[17] = target: Oxysterols receptor LXR-alpha (Homo sapiens) (UniProt Q13133); experiment: ATG_LXRa_TRANS: Attagene TRANS-FACTORIAL HepG2 Assay for human Liver X Receptor alpha (LXRa) (AID 2282980); details: HepG2 Attagene TRANS reporter, LXRa transactivation
Outline: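 In this multiplexed TRANS system, compounds act on HepG2 cells carrying GAL4-UAS reporter units and a receptor-GAL4 fusion for 24 h. Induced reporter RNA is amplified, fluorescently labelled and sized by capillary electrophoresis, with DMSO as baseline.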

[18] = target: Hepatocyte nuclear factor 4-alpha (Homo sapiens) (UniProt P41235); experiment: ATG_HNF4a_TRANS: Attagene TRANS-FACTORIAL HepG2 Assay for human Hepatocyte Nuclear Factor 4 alpha (HNF4a) (AID 2282982); details: HepG2 HNF4a transactivation reporter, mRNA readout
Outline: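 Readout is fluorescent reporter-transcript fragments resolved by capillary electrophoresis after RT-PCR from HepG2 cells dosed for 24 h. Cells carried transfected GAL4-UAS reporter constructs measuring exogenous NR-GAL4 chimera activity; DMSO served as baseline.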

[19] = target: Steroid hormone receptor ERR1 (Homo sapiens) (UniProt P11474); experiment: ATG_ERRa_TRANS: Attagene TRANS-FACTORIAL HepG2 Assay for human Estrogen-Related Receptor alpha (ERRa) (AID 2282971); details: HepG2 Attagene TRANS reporter, ERRa transactivation
Outline: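 Signal gain relative to DMSO for an ERRa-Gal4 chimeric receptor, read as reporter mRNA by RT-PCR/capillary electrophoresis. Human HepG2 liver cells, transient multiplex reporter transfection, 24 h chemical exposure.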

[20] = target: Estrogen-related receptor gamma (Homo sapiens) (UniProt P62508); experiment: ATG_ERRg_TRANS: Attagene TRANS-FACTORIAL HepG2 Assay for human Estrogen-Related Receptor gamma (ERRg) (AID 2282977); details: HepG2 Attagene TRANS reporter, ERRg transactivation;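 further: hits increase reporter signal over DMSO so potencies reflect activators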
Outline: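 HepG2 cells transiently transfected with multiplexed GAL4-UAS reporter units driven by chimeric NR-Gal4 proteins; 24 h exposure. Reporter mRNA quantified by RT-PCR, fluorescent labelling, HpaI digestion and capillary electrophoresis; gain of signal vs DMSO.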

Measured: AC50

Nuclear receptor subfamily 4 group A member 2 (Homo sapiens), sequence (P43354 whole entry, looked up, the tested form may be a part): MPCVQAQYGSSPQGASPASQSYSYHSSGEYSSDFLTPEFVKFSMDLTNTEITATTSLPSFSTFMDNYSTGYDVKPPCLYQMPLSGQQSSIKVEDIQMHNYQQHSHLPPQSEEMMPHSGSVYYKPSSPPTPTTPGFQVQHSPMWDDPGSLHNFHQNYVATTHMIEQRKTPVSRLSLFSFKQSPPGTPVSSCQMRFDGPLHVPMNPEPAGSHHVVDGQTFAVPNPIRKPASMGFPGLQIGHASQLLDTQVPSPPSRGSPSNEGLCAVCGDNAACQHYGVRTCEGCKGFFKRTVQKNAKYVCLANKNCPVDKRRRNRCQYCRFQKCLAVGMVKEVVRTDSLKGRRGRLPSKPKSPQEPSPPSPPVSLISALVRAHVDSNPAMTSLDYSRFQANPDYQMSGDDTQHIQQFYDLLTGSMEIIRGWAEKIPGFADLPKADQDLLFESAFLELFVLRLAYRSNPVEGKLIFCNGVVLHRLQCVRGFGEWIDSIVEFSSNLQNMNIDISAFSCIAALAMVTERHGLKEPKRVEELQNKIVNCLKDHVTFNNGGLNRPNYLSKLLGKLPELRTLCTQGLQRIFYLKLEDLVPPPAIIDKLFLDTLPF
Oxysterols receptor LXR-beta (Homo sapiens), sequence (P55055 whole entry, looked up, the tested form may be a part): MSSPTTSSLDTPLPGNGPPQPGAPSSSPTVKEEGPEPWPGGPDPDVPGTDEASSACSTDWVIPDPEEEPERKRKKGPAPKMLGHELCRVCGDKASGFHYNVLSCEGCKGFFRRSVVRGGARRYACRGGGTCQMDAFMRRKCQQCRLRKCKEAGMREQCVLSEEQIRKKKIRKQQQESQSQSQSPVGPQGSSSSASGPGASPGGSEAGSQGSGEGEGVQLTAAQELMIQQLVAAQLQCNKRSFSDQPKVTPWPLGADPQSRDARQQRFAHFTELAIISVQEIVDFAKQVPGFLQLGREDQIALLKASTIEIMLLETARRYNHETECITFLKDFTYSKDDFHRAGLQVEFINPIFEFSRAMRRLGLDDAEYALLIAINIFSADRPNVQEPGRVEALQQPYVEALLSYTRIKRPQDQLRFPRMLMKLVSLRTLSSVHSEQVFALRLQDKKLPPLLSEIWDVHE
Estrogen-related receptor gamma (Homo sapiens), sequence (P62508 whole entry, looked up, the tested form may be a part): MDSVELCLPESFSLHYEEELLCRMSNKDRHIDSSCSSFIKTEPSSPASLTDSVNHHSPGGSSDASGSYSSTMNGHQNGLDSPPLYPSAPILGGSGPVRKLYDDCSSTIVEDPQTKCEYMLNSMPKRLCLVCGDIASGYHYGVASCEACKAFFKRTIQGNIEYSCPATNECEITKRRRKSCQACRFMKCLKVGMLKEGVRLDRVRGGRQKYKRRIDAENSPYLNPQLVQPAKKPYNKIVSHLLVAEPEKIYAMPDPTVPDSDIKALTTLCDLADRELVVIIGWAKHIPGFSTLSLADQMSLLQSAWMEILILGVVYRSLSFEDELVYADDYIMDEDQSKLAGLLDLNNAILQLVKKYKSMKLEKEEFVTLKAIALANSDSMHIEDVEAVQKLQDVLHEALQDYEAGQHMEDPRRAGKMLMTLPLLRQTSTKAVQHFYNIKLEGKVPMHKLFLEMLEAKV
Nuclear receptor subfamily 1 group I member 3 (Homo sapiens), sequence (Q14994 whole entry, looked up, the tested form may be a part): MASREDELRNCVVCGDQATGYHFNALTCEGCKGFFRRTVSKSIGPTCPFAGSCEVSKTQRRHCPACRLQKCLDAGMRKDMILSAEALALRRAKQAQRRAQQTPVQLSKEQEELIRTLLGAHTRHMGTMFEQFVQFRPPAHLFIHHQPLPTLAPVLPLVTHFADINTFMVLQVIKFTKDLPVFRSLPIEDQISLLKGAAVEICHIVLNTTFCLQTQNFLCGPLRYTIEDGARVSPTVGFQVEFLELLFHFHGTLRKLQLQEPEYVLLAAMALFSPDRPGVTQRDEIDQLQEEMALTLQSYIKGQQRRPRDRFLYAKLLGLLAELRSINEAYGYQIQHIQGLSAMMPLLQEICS
Bile acid receptor (Homo sapiens), sequence (Q96RI1 whole entry, looked up, the tested form may be a part): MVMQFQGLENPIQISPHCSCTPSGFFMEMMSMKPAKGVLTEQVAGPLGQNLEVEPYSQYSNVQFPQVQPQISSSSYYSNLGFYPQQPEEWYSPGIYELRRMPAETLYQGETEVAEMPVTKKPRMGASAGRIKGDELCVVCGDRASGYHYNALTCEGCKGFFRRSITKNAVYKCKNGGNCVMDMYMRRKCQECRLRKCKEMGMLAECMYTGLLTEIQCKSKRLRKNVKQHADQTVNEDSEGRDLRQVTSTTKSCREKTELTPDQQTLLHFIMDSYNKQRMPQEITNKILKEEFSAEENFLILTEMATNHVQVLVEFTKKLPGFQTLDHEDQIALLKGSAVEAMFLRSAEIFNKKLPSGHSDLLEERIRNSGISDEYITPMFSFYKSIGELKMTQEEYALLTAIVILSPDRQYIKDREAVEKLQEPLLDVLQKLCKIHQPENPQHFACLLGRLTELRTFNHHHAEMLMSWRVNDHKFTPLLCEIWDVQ
Nuclear respiratory factor 1 (Homo sapiens), sequence (Q16656 whole entry, looked up): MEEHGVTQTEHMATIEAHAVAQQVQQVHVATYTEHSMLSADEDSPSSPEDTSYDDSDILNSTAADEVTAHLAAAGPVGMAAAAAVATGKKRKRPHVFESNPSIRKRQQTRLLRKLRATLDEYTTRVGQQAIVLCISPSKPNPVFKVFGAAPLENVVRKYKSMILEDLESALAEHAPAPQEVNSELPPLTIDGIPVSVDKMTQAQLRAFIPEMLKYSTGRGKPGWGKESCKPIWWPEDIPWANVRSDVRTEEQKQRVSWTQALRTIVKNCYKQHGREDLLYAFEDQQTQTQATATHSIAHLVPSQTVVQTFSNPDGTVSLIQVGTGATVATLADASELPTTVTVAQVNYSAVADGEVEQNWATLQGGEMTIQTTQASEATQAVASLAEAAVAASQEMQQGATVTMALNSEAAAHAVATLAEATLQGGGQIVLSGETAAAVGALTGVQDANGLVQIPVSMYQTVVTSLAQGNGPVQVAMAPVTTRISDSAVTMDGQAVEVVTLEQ
Estrogen receptor (Homo sapiens), sequence (P03372 whole entry, looked up, the tested form may be a part): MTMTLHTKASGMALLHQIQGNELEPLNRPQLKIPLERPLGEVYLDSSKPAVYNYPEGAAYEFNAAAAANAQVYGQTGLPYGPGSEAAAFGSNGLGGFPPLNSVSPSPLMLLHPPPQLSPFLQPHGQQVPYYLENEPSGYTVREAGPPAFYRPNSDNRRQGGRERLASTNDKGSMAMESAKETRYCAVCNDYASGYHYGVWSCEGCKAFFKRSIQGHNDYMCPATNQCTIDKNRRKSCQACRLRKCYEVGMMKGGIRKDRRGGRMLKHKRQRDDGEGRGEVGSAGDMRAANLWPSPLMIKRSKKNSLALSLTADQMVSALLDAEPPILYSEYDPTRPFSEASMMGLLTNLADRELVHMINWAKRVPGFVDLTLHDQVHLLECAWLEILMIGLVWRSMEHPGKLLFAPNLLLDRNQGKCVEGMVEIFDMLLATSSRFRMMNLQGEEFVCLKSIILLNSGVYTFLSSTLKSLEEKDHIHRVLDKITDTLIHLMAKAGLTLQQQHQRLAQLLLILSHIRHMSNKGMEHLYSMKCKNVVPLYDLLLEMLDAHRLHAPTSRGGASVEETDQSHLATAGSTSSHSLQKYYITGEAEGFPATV
Oxysterols receptor LXR-alpha (Homo sapiens), sequence (Q13133 whole entry, looked up, the tested form may be a part): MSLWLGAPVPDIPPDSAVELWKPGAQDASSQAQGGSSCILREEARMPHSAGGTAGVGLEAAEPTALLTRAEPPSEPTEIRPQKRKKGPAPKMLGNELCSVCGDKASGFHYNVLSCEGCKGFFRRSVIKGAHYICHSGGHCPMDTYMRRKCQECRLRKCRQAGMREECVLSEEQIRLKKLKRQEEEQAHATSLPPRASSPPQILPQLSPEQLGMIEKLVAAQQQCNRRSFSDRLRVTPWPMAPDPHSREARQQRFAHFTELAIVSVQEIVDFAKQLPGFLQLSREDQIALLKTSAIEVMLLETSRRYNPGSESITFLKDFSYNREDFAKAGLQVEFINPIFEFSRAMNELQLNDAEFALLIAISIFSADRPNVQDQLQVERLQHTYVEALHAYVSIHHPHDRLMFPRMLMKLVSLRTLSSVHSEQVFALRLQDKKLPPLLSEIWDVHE
Glucocorticoid receptor (Homo sapiens), sequence (P04150 whole entry, looked up, the tested form may be a part): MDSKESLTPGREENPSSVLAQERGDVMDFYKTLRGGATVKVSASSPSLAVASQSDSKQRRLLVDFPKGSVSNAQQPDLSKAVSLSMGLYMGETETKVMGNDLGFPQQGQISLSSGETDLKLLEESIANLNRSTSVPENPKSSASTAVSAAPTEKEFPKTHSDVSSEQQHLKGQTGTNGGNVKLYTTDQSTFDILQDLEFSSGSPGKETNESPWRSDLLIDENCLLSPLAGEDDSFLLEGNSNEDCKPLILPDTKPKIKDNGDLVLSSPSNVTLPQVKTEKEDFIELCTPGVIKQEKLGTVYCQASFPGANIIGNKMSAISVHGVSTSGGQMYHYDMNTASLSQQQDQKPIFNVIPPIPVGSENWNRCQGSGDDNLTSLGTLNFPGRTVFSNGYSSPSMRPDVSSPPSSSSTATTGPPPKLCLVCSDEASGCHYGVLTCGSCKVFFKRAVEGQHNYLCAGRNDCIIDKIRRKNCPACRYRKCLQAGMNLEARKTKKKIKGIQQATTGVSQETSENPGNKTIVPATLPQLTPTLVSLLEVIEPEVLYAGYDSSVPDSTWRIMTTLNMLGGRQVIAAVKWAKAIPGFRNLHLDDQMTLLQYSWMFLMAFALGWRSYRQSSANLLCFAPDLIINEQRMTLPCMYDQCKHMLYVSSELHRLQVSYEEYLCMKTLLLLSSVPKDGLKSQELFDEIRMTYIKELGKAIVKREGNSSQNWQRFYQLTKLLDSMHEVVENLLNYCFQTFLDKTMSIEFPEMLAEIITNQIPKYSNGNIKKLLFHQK
X-box-binding protein 1 (Homo sapiens), sequence (P17861 whole entry, looked up): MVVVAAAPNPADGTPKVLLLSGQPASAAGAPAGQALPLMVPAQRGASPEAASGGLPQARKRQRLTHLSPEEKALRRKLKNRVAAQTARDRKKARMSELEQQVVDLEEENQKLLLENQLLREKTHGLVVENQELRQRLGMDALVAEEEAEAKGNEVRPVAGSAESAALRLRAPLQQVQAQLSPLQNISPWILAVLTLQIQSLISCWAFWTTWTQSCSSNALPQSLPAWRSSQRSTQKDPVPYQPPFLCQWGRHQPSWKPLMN

Cc1ccc(C=O)cc1
inactive: [1] | [2] | [3] | [4] | [5] | [6] | [7] | [8] | [9] | [10] | [11]

CC1(CO)CN(c2ccccc2)NC1=O (configuration not stated)
inactive: [1] | [2] | [3] | [12] | [5] | [13] | [14] | [15] | [10] | [11]

COc1cc2ncnc(Nc3cccc(Cl)c3)c2cc1OC
active: [1] 13.4 µM | [3] 12.7 µM | [5] 8.13 µM
not listed: [6] | [12] | [15] | [19] | [20]
inactive: all other assays above

NCCOCCO
not listed: [5] | [7] | [8] | [9] | [12] | [13] | [14] | [15]
inactive: all other assays above

CC(c1cc2ccccc2s1)N(O)C(N)=O (configuration not stated)
inactive: [1] | [2] | [3] | [4] | [5] | [6] | [9] | [10] | [11]
active: [16] 100 µM

C=CC(=O)OCC(O)COc1ccccc1 (configuration not stated)
inactive: [1] | [2] | [12] | [16] | [9] | [18] | [13] | [15] | [10] | [11]
active: [3] 26.2 µM

Cc1cccc(C)c1C
inactive: [1] | [2] | [3] | [12] | [16] | [8] | [13] | [14] | [10]

Cc1c(Cl)c(=O)oc2cc(O)ccc12
active: [3] 149 µM | [17] 20.9 µM
not listed: [4] | [5] | [8] | [13] | [18] | [19] | [20]
inactive: all other assays above

CC(=O)O[C@]1(C(C)=O)CC[C@H]2[C@@H]3C[C@H](C)C4=CC(=O)CC[C@]4(C)[C@H]3CC[C@@]21C
active: [3] 17.1 µM | [16] 0.354 µM
not listed: [6] | [12] | [14] | [15] | [18] | [19] | [20]
inactive: all other assays above

C[C@]12CC[C@H]3[C@@H](CCC4=CC(=O)CC[C@@]43C)[C@@H]1CC[C@@H]2C(=O)CO
active: [3] 5.34 µM | [4] 1.78 µM | [16] 6.33 µM
inactive: [1] | [2] | [5] | [17] | [9] | [13] | [14] | [15] | [10]

C#C[C@]1(O)CC[C@H]2[C@@H]3CCC4=Cc5oncc5C[C@]4(C)[C@H]3CC[C@@]21C
inactive: [1] | [2] | [16] | [8] | [13] | [15] | [11]
active: [3] 4.54 µM | [4] 0.412 µM | [5] 42.1 µM | [17] 26.4 µM | [10] 52.5 µM

CC(CCO)CCc1ccccc1 (configuration not stated)
active: [4] 25.2 µM
not listed: [5] | [7] | [9] | [12] | [18] | [19] | [20]
inactive: all other assays above

CC(C)(C)c1cc(CCC(=O)NN)cc(C(C)(C)C)c1O
inactive: [1] | [2] | [3] | [19] | [6] | [7] | [9] | [10] | [11]

CCCOCC(C)O (configuration not stated)
not listed: [4] | [8] | [11] | [12] | [14] | [15] | [16] | [19]
inactive: all other assays above

CC1CCC(C(C)CS)CC1S (configuration not stated)
active: [10] 50.5 µM
not listed: [4] | [8] | [12] | [15] | [18] | [20]
inactive: all other assays above

CCCCNC(=O)NS(=O)(=O)c1ccc(N)cc1
inactive: [1] | [2] | [3] | [19] | [5] | [9] | [18] | [13] | [10] | [11]

CCN(CC)c1ccc(C(=C2C=CC(=[N+](CC)CC)C=C2)c2ccc(S(=O)(=O)O)cc2S(=O)(=O)[O-])cc1
not listed: [4] | [8] | [9] | [12]
inactive: all other assays above
